Assay results: PubChem BioAssay
Activity calls are given as the source filed them. Unless noted, how the calls were made is not given here.

What was measured:
[1] = resazurin metabolic signal in HepG2 cells – cell-based, resazurin fluorescence, 24 h, PK04 Diversity Set, profiling panel (AID 1172); conditions: HepG2 viability, higher = more signal
[2] = budding yeast growth changes without added modifier – OD600, strain BY4716, 24 h, basal condition, primary screen (AID 1173); conditions: S. cerevisiae BY4716 growth, OD600, 24 h; higher = more signal, called active from +8 up or from −8 down
[3] = viability profiling in MM1S myeloma cells – cell-based, resazurin fluorescence, basal, 24 h, PK04 Diversity Set, profiling panel (AID 1174); conditions: higher = more signal, called active from +8 up or from −8 down;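 further: MM1S multiple myeloma cell line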
[4] = target: Dihydroorotate dehydrogenase (quinone), mitochondrial (Plasmodium falciparum (isolate 3D7)) (UniProt Q08210); assay: inhibition of P. falciparum DHODH – biochemical, C-terminal His tag, absorbance 600 nm, primary screen (AID 1175); conditions: PfDHODH enzyme, DCIP absorbance 600 nm; higher = more signal, called active from +8 up or from −8 down;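 further: recombinant parasite enzyme with a five histidine tag at its C terminus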
[5] = inhibition of PAO1 biofilm formation – strain PAO1, LB-PBS medium, absorbance 600 nm, primary screen (AID 1176); conditions: P. aeruginosa PAO1 growth/biofilm, A600, 12 h; higher = more signal
[6] = growth modulation of vineyard yeast isolate – strain RM11-1a, OD600, basal, 24 h, primary screen (AID 1177);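 further: cultures grown under basal conditions with no added stressor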; conditions: S. cerevisiae RM11-1a growth, OD600, 24 h; higher = more signal, called active from +8 up or from −8 down
[7] = growth of efflux-deficient E. coli DRC39 – strain DRC39, OD650, 24 h, E. coli filamentation inducers, primary screen (AID 1178);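 further: growth measured as culture turbidity by optical density at 650 nm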; conditions: E. coli DRC39 acrAB, higher = more signal, called active from +8 up or from −8 down
[8] = growth of efflux-deficient E. coli DRC39 – strain DRC39, OD650, 48 h, E. coli filamentation inducers, primary screen (AID 1179);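 further: screen aims at cell division blockers that make cells filament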; conditions: E. coli DRC39 delta-acrAB growth, higher = more signal, called active from +8 up or from −8 down
[9] = viability profiling in RPMI8226 myeloma cells – cell-based, resazurin fluorescence, basal, 24 h, PK04 Diversity Set, profiling panel (AID 1180); conditions: higher = more signal;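 further: RPMI8826 multiple myeloma cell line at 5000 cells per well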
[10] = target: E3 ubiquitin-protein ligase XIAP (Homo sapiens) (UniProt P98170); assay: small molecules binding XIAP protein – biophysical, small-molecule microarray, fluorescence 635 nm, primary screen (AID 1181); conditions: higher = more signal;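 further: score merges 667 nm emission and signal to noise over triplicate slides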
[11] = test system: XIP peptide (Xip251-270) binding; assay: XIP fragment 251-270 binding compounds – biochemical, small-molecule microarray, fluorescence 635/667 nm, 0.1 µg/mL protein, primary screen (AID 1182); conditions: fluorescent protein binding, 635 nm, higher = more signal, called active from +8 up or from −8 down
XIP peptide (Xip251-270) = assay: compounds binding XIP fragment 251-270 – biochemical, small-molecule microarray, fluorescence 635/667 nm, 0.5 µg/mL protein, primary screen (AID 1183); conditions: fluorescence 635 nm, higher = more signal
[12] = blood-stage malaria parasite viability loss – strain 3D7, DAPI fluorescence, 100 nL, primary screen (AID 1184);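 further: parasites grown inside human red blood cells in medium with human serum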; conditions: P. falciparum 3D7 growth, 3 d, higher = more signal
[13] = target: Homeobox protein Hox-A13 (Mus musculus) (UniProt Q62424); assay: disruptors of Hoxa13 oligonucleotide interaction – biochemical, fluorescence polarization, labeled oligonucleotide, primary screen (AID 1185); conditions: Hoxa13:DNA binding, 15 min, higher = more signal, called active from +8 up or from −8 down
[14] = blockers of DNA damage checkpoint Chk1 activation – imaging, HeLa, hydroxyurea, phospho-Chk1 antibody, percent positive cells, primary screen (AID 1186); conditions: hydroxyurea-induced phospho-Chk1 immunofluorescence imaging, higher = more signal
[15] = blockers of DNA damage checkpoint Chk1 activation – imaging, HeLa, hydroxyurea, phospho-Chk1 nuclear intensity, primary screen (AID 1187); conditions: hydroxyurea-induced phospho-Chk1 immunofluorescence imaging, higher = more signal

Sequence of E3 ubiquitin-protein ligase XIAP (Homo sapiens) (P98170 whole entry, looked up, the tested form may be a part): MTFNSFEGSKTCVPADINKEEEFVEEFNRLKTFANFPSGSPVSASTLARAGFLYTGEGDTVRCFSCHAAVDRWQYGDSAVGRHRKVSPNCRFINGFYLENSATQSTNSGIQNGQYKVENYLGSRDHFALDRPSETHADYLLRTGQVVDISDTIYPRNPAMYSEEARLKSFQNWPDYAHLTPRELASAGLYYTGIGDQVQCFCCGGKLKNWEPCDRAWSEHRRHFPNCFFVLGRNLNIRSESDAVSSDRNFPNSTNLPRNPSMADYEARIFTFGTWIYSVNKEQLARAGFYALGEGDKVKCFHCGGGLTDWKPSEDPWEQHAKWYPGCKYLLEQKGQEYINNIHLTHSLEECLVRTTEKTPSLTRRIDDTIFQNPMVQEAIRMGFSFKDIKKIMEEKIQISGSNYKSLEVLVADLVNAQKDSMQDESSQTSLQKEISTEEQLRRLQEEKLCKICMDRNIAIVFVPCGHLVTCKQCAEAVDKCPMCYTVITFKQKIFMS
Sequence of Homeobox protein Hox-A13 (Mus musculus) (Q62424 whole entry, looked up): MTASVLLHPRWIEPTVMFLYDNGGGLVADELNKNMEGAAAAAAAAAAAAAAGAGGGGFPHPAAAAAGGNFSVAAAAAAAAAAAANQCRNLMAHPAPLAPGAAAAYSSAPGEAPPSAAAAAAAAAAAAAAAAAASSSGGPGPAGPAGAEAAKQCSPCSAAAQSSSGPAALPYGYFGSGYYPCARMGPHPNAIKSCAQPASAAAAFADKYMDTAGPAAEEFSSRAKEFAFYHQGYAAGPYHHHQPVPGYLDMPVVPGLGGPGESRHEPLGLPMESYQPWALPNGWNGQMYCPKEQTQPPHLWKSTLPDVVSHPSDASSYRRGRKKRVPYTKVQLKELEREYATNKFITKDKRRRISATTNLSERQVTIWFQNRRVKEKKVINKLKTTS
Sequence of Dihydroorotate dehydrogenase (quinone), mitochondrial (Plasmodium falciparum (isolate 3D7)) (Q08210 whole entry, looked up): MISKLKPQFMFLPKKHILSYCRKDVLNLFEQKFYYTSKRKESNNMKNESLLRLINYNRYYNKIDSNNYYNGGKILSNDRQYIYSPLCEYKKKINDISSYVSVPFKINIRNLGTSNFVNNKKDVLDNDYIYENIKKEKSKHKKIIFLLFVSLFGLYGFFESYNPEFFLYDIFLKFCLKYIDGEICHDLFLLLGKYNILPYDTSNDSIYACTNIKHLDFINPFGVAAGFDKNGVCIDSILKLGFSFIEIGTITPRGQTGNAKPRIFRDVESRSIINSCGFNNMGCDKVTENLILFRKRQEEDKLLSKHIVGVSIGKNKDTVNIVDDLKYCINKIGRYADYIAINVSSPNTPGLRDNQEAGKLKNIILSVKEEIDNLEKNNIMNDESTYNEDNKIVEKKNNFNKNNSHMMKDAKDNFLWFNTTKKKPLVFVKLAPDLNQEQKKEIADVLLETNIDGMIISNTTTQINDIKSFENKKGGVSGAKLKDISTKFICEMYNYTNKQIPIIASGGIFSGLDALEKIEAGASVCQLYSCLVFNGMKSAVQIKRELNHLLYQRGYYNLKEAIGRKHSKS

SMILES	z-score [1]	z-score [2]	z-score [3]	composite z-score [4]	z-score [5]	z-score [6]	z-score [7]	z-score [8]	z-score [9]	composite z-score [10]	composite z-score [11]	composite z-score (XIP peptide (Xip251-270))	z-score [12]	z-score [13]	z-score [14]	z-score [15]
CO[C@H]([C@@H](C)[C@H](OC)c1ccccc1)[C@H](C)[C@@H](OC)[C@H](C)C(C)=O	0.0132	-1.22 (inactive)	0.367 (inactive)	0.758 (inactive)	-0.373 (inactive)	0.135 (inactive)	-0.0566 (inactive)	-0.59 (inactive)	-0.0764	-0.21	0.111 (inactive)	-0.694	0.117	-1.36 (inactive)		
CCOC(=O)CCN1C(=O)[C@H]2[C@H]3[C@H](O)[C@H](O)CC(=NOC[C@@H](O)COCc4ccco4)[C@@H]3CC[C@H]2C1=O	-0.454	0.846 (inactive)	-1.27 (inactive)	0.318 (inactive)	-0.0121 (inactive)	0.176 (inactive)	-0.153 (inactive)	0.324 (inactive)	-0.8	-0.124	-0.159 (inactive)	0.807	1.93	-0.692 (inactive)		
CCCNC(=O)[C@@H]1c2ccccc2C(=O)N(Cc2ccccc2Cl)[C@H]1c1ccc(CO)cc1	1.44	-0.768 (inactive)	0.496 (inactive)	-0.227 (inactive)	-0.217 (inactive)	0.251 (inactive)	0.812 (inactive)	0.829 (inactive)	1.45	-0.078	-0.101 (inactive)	0.799	-0.994	-2.59 (inactive)	-0.258 (inactive)	-0.142 (inactive)
CCOC(=O)[C@H](Cc1ccccc1)NC(=O)CCC1CC(OC(=O)NCc2ccc3c(c2)OCO3)CC2(CCCC(COC(=O)NCc3ccccc3)O2)O1 (some centres undefined)	0.966	-0.0513 (inactive)	0.637 (inactive)	0.208 (inactive)	0.0858 (inactive)	0.864 (inactive)	0.703 (inactive)	1.22 (inactive)	0.676	-0.0089	-0.148 (inactive)	0.389	-1.76	-0.513 (inactive)		
CCOC(=O)[C@H](Cc1ccccc1)NC(=O)CCC1CC(OC(=O)NCc2ccc3c(c2)OCO3)CC2(CCCC(COC(=O)NCC3CCCCC3)O2)O1 (some centres undefined)	1.19	-0.653 (inactive)	0.625 (inactive)	-0.0475 (inactive)	-0.695 (inactive)	0.104 (inactive)	0.0066 (inactive)	0.216 (inactive)	0.419	0.257	-0.292 (inactive)	0.646	-1.96	-2.6 (inactive)		
COCCOC(=O)N1C(=O)[C@@]2(c3ccccc31)[C@H](C(N)=O)[C@H]1C(=O)O[C@H](c3ccccc3)[C@H](c3ccccc3)N1[C@@H]2c1ccccc1OCCO	-1.23	0.225 (inactive)	-2.56 (inactive)	0.692 (inactive)	0.517 (inactive)	1.63 (inactive)	0.201 (inactive)	-0.158 (inactive)	-4.25	0.209	3 (inactive)	0.801	-0.418	-4.4 (inactive)	0.228 (inactive)	0.42 (inactive)
O=C1CCCC=C1C(O)CCOCc1ccccc1 (centres undefined)	0.123	-1.76 (inactive)	-0.43 (inactive)	-0.0462 (inactive)	0.602 (inactive)	-0.735 (inactive)	-0.88 (inactive)	-1.74 (inactive)	0.104	-0.0525	-0.294 (inactive)	0.0941	-0.929	-0.861 (inactive)		
CO[C@@H]1COC(=O)CC=C[C@@H](C)[C@@H]2C=C[C@@H](O)[C@@H](COC(=O)CC=C[C@H]1C)O2	0.234	-1.29 (inactive)	0.604 (inactive)	-1.34 (inactive)	0.683 (inactive)	-2.03 (inactive)	-0.0072 (inactive)	-0.392 (inactive)	-0.501	0.0304	0.794 (inactive)	-0.317	0.328	-0.816 (inactive)		
COc1ccc(O[C@H]2C=C[C@@H](c3ccccc3)O[C@@H]2COC(=O)CCC(C)=NOC[C@@H](C)[C@H](OCc2ccccc2)C(C)C)cc1	0.85	0.445 (inactive)	0.24 (inactive)	-0.926 (inactive)	-0.598 (inactive)	0.659 (inactive)	0.394 (inactive)	-0.9 (inactive)	0.0668	0.552	0.294 (inactive)	-0.794	-0.925	-0.43 (inactive)		
COC(=O)CC=C[C@@H](C)[C@@H](C=NO[C@@H](C)c1cc(-c2c(C)cc(C)cc2C)no1)OC	-0.295	-0.408 (inactive)	-0.656 (inactive)	-2.58 (inactive)	-0.728 (inactive)	-0.357 (inactive)	-0.716 (inactive)	-2.26 (inactive)	0.197	-0.124	0.0164 (inactive)	-0.293	-1.12	-3.69 (inactive)		
